According to PubChem BioAssay (EPA / NIEHS):
Records with an inconclusive call do not appear. The source made the active and inactive calls. The calls were made as follows: active = hit-call score of the fitted dose curve at least 0.9, where 1 is the maximum; inconclusive = response in the unintended direction; inactive = score below 0.9.

test: ACEA_ER_AUC_viability: ACEA Biosciences xCELLigence Real-Time Cell Analysis on Estrogen Receptor Agonism for Viability (AID 2283782);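 also: continuous compound exposure with impedance area under curve over 80 h; hit means loss of impedance signal meaning reduced cell growth or viability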
Method: ACEA_ER is a cell-based, single-readout assay that uses T47D, a human breast cell line, with measurements taken at 80 hours after chemical dosing in a 96-well plate, although TO2 (mc0.srcf) used a 384-well plate. Differences in plate size can be ignored given data normalization.ACEA_ER_AUC_viability is one of two assay component(s) measured or calculated from the ACEA_ER assay. It is designed to make measurements of real-time cell-growth kinetics, a form of growth reporter, as detected with electrical impedance signals by Real-Time Cell Electrode Sensor (RT-CES) technology.Data from the assay component ACEA_ER_AUC_viability was analyzed in the positive analysis fitting direction relative to DMSO as the negative control and baseline of activity. Using a type of growth reporter, loss-of-signal activity can be used to understand changes in the viability. Furthermore, this assay endpoint can be referred to as a secondary readout, because this assay has produced multiple assay endpoints where this one serves a viability function. To generalize the intended target to other relatable targets, this assay endpoint is annotated to the cell cycle intended target family, where the subfamily is cytotoxicity.
The xCELLigence system Multi-E-Plate stations were used to measure the time-dependent response to chemicals. Each compound was tested in an eight-point, 1:4 serial dilution series starting at a maximum final concentration of 100 uM. A maximum starting concentration of 0.5% DMSO was present in the 100 uM chemical samples and was diluted along with the test article dilution series. The screen was performed in biological duplicate using two separate, 96-well, E-Plates 96 for each dilution series (n = 2). Positive controls (MG132 and E2) and a negative control (assay media) were tested in quadruplicate on each testing plate. Then, 0.5% and 0.125% DMSO were tested in duplicates in each plate to serve as solvent controls for the 2 highest concentrations of testing compounds: 100 uM and 25 uM. Reference compounds were tested with 8 concentrations with 1:5 serial dilutions. All screening was carried out by ACEA Biosciences, Inc. (San Diego, CA). T-47D cells purchased from ATCC were maintained in RPMI1640 media supplemented with 10% characterized fetal bovine serum (FBS). Before screening, T-47D cells were preconditioned in assay medium: phenol red-free RPMI1640 supplemented with 10% charcoal-stripped FBS. Cells were then detached and seeded in E-Plates 96 in assay medium. After overnight monitoring of growth once every hour, compounds were added to […] cells and remained in the medium until the end of the experiment. Cellular responses were then recorded once every 5 min for the first 5 h, and once every hour for an additional 100 h.

**Q.** For `CC(Cc1ccc(C(C)(C)C)cc1)CN1C[C@@H](C)O[C@@H](C)C1` (stereo not given in full), which AC50 is on record?
**A.** The AC50 was 89.5 µM (active).

**Q.** Which outcome does the source give for `CN(C)N` here?
**A.** The outcome was “inactive”.

**Q.** Which outcome does the source give for `CC(C)CCCCCCCOP(=O)(Oc1ccccc1)Oc1ccccc1` here?
**A.** The outcome was “inactive”.

**Q.** With `CC1CCC(=O)O1` (stereo not given) as the compound, how does the AC50 read?
**A.** The AC50 was 50 µM (active).

**Q.** Which AC50 does the source give for `CC(=O)/C=C/c1ccccc1` here?
**A.** The AC50 was 85.1 µM (active).

**Q.** With `O=C(O)C(Br)Br` as the compound, how does the outcome read?
**A.** The outcome was “inactive”.

**Q.** With `Nc1ccccc1` as the compound, how does the outcome read?
**A.** Its outcome is “inactive”.

**Q.** Which AC50 does the source give for `CCCCCCCCCCCCCCCC[N+](C)(C)C` here?
**A.** The AC50 was 10.9 µM (active).

**Q.** For `O=C1C=CC(=O)C=C1`, which AC50 is on record?
**A.** Its AC50 is 73.5 µM (active).

**Q.** Which outcome does the source give for `[Cl-].[Cl-].[Cl-].[Yb+3]` here?
**A.** The outcome was “inactive”.

**Q.** Which outcome does the source give for `COP(=O)(OC)Oc1ccc([N+](=O)[O-])cc1` here?
**A.** The outcome was “inactive”.

**Q.** Which outcome does the source give for `NNc1ccccc1` here?
**A.** The outcome was “inactive”.

**Q.** Which outcome does the source give for `CC(C)C#N` here?
**A.** Its outcome is “inactive”.

**Q.** Which AC50 does the source give for `[Cl][Sb]([Cl])[Cl]` here?
**A.** Its AC50 is 87.8 µM (active).

**Q.** With `O=P(O)(Oc1ccccc1)Oc1ccccc1` as the compound, how does the outcome read?
**A.** The outcome was “inactive”.

**Q.** With `C=CC(=O)OCCO` as the compound, how does the AC50 read?
**A.** Its AC50 is 46.4 µM (active).

**Q.** For `CCOP(=O)(OCC)OCC`, which outcome is on record?
**A.** Its outcome is “inactive”.

**Q.** Which AC50 does the source give for `O=S(=O)(O)O` here?
**A.** Its AC50 is 6.09 µM (active).

**Q.** Which outcome does the source give for `COC(=O)c1ccccc1S(=O)(=O)NC(=O)Nc1nc(C)cc(C)n1` here?
**A.** The outcome was “inactive”.

**Q.** For `CCCN(CC1CC1)c1c([N+](=O)[O-])cc(C(F)(F)F)cc1[N+](=O)[O-]`, which AC50 is on record?
**A.** Its AC50 is 25.4 µM (active).

**Q.** Which outcome does the source give for `Cc1ncc(C[n+]2csc(CCO)c2C)c(N)n1` here?
**A.** The outcome was “inactive”.

**Q.** Which outcome does the source give for `CCC[N+](=O)[O-]` here?
**A.** Its outcome is “inactive”.

**Q.** For `C=CCN(CC=C)C(=O)C(Cl)Cl`, which outcome is on record?
**A.** The outcome was “inactive”.

**Q.** With `S=c1[nH]c2ccccc2[nH]1` as the compound, how does the outcome read?
**A.** Its outcome is “inactive”.

**Q.** Which outcome does the source give for `O=S(=O)(O)OOS(=O)(=O)O` here?
**A.** The outcome was “inactive”.

**Q.** Which AC50 does the source give for `Nc1ccccc1C(=O)Oc1ccc2ccccc2c1` here?
**A.** Its AC50 is 24.4 µM (active).

**Q.** For `c1ccc2c(c1)CCCC2`, which outcome is on record?
**A.** The outcome was “inactive”.

**Q.** Which outcome does the source give for `Oc1ccc(Cl)cc1` here?
**A.** Its outcome is “inactive”.

**Q.** With `Cc1ccc(OP(=O)(Oc2ccc(C)cc2)Oc2ccc(C)cc2)cc1` (tested in a mixture with another compound) as the compound, how does the outcome read?
**A.** Its outcome is “inactive”.

**Q.** With `Nc1cc(Cl)cc(Cl)c1` as the compound, how does the outcome read?
**A.** Its outcome is “inactive”.

**Q.** Which outcome does the source give for `O=C(O)CCl` here?
**A.** The outcome was “inactive”.

**Q.** With `O=[N+]([O-])C=Cc1ccccc1` as the compound, how does the outcome read?
**A.** Its outcome is “inactive”.

**Q.** For `C[C@]12CC[C@H](O)C[C@H]1CC[C@@H]1[C@@H]2C[C@@H](O)[C@]2(C)[C@@H](C3=CC(=O)OC3)CC[C@]12O`, which AC50 is on record?
**A.** The AC50 was 1.75 µM (active).

**Q.** With `Cc1cc(C)c(C2=C(OC(=O)CC(C)(C)C)C3(CCCC3)OC2=O)c(C)c1` as the compound, how does the outcome read?
**A.** Its outcome is “inactive”.

**Q.** For `CC1(C)CC(=O)CC(C)(C)N1[O]`, which outcome is on record?
**A.** The outcome was “inactive”.

**Q.** Which outcome does the source give for `CC(C)C(=O)Cl` here?
**A.** Its outcome is “inactive”.

**Q.** Which AC50 does the source give for `c1cc[n+]2c(c1)-c1cccc[n+]1CC2` here?
**A.** Its AC50 is 22.8 µM (active).

**Q.** Which outcome does the source give for `CCC1CCC(=O)O1` (stereo not given) here?
**A.** The outcome was “inactive”.

**Q.** With `CCCCOP(=O)(O)OCCCC` as the compound, how does the AC50 read?
**A.** The AC50 was 20.3 µM (active).

**Q.** With `SCc1ccco1` as the compound, how does the outcome read?
**A.** Its outcome is “inactive”.
